According to the supplement of paper PMC3334620:
The full ranking holds about 33,000 sequences; the median of “E-score (-0.5 to 0.5)” is about -0.016, and the highest 2% start at about 0.3. Only a selection was taken, and the highest values are over-represented in it overall.

These sequences were tested against T1, Yer184c (UniProt P39961) (assay: PBM E-score (8-mer binding enrichment) (E-score (-0.5 to 0.5)); higher = stronger / more preferred TF binding). Settings: protein concentration: 100 nM; construct: GST-full length.
T1 sequence: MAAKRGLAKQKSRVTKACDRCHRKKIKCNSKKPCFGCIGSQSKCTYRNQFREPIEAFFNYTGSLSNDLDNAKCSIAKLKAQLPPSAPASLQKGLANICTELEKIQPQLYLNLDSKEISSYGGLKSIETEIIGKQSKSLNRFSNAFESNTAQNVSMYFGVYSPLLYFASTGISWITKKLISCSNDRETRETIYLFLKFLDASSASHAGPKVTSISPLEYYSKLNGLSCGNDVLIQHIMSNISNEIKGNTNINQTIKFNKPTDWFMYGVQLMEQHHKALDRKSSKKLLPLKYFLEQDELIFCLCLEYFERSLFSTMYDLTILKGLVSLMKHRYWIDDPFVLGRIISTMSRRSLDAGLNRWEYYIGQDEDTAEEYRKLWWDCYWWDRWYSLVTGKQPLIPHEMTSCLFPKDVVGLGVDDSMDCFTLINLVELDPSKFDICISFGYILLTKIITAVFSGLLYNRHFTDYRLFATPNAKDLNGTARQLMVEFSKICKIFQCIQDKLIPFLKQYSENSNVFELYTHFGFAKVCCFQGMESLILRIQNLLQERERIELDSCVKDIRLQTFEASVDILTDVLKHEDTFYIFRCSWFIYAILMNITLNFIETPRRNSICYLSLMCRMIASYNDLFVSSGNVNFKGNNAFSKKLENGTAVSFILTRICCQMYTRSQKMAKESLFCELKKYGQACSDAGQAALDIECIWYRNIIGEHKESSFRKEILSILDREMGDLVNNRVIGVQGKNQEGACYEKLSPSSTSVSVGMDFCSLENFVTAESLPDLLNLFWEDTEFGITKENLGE
Summary of the method: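 Full-length yeast transcription factors or their DNA-binding domains, GST-tagged and expressed with PURExpress, were applied at about 100-200 nM to universal all-10-mer Agilent arrays. These arrays had been made double-stranded by primer extension on fresh or once-stripped slides. Detection used fluorescent anti-GST, normalisation used masliner, and E-scores for ungapped eight-base words pooled with reverse complements came from the Universal PBM Analysis Suite.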

| Sequence | PBM E-score |
| --- | --- |
| CGTTCCGC | 0.262 |
| AGTAACTA | 0.173 |
| CATTTCCG | 0.3 |
| AAAATCGG | 0.15 |
| ATGGTACG | 0.0122 |
| ACGGCTTC | 0.0891 |
| GATCCGGA | 0.395 |
| CCGTTCCG | 0.304 |
| ACTCGGCT | 0.209 |
| TCGGCTCA | 0.2 |
| CGTCGGAA | 0.24 |
| CGATAGCA | -0.114 |
| ACGGCTGA | 0.0623 |
| ACGCCGAC | 0.198 |
| ATTTGATG | 0.115 |
| AAGGGGTA | -0.351 |
| CCTCAGCC | -0.233 |
| CAATGCAG | -0.0658 |
| AGCGCCGG | 0.351 |
| ACTTGCCG | 0.142 |
| CCGGCGCC | 0.354 |
| AGCTCATG | -0.175 |
| ACCCGGCT | 0.22 |
| AACCAAAA | 0.0925 |
| CTCCGGCC | 0.125 |

| Sequence | PBM E-score |
| --- | --- |
| ATCCGATG | 0.327 |
| CGCCGGCC | 0.35 |
| ATAGTGCA | 0.104 |
| ATGGTTTC | 0.0728 |
| CCAAGCGG | -0.15 |
| CGGGGGGA | -0.373 |
| ACCTACAC | -0.309 |
| AAATATCA | 0.124 |
| TCTATAGA | -0.137 |
| CCGGCGAA | 0.35 |
| GAAGCGTA | -0.0311 |
| ATGAGTAA | 0.0956 |
| ATCTAGCC | 0.00276 |
| GATTTCGA | 0.042 |
| CCGCGCGC | 0.154 |
| CAACATCG | 0.0608 |
| GCGGCTTA | 0.025 |
| AGAATTTA | 0.121 |
| CGGCTTAG | 0.213 |
| CGATACCA | -0.0309 |
| CCGGCTTA | 0.33 |
| AAGAAATA | 0.163 |
| CCGGCACA | 0.314 |
| AAACTAGC | -0.093 |
| CTCTTATA | 0.145 |

| Sequence | PBM E-score |
| --- | --- |
| AACTCGAT | 0.12 |
| GTCCCGGA | 0.318 |
| CTTCAAGA | 0.171 |
| CGGATATC | 0.285 |
| ACGGATTA | 0.183 |
| AAATTCCA | 0.216 |
| CCCGGACG | -0.0945 |
| ACCGGACA | 0.122 |
| CTCCCGGA | 0.243 |
| CATCCGTA | 0.206 |
| AATCCGAA | 0.0989 |
| CCGCGGCA | 0.409 |
| CGGATGAG | 0.171 |
| AACAACCT | -0.0961 |
| CTCGGAAC | 0.358 |
| GAACTCAA | 0.0685 |
| GTCGGCAA | 0.263 |
| CCGGTCTC | 0.0994 |
| ACCGAGCA | 0.225 |
| CCCGAGGC | -0.013 |
| CTTCGGGC | -0.0555 |
| CCGAACGC | 0.274 |
| AAATTGAT | 0.159 |
| AGATTAGG | -0.068 |
| ACCTTGAG | -0.0404 |

| Sequence | PBM E-score |
| --- | --- |
| TGGCCGAA | 0.295 |
| GGGCATGA | -0.275 |
| CAGGTCGG | -0.119 |
| GACGGAAA | 0.213 |
| GCAGGGCA | -0.0295 |
| CAATCCGC | 0.095 |
| CGGGACGC | -0.0137 |
| CTCCGAGA | 0.247 |
| ATGCTGGG | -0.0916 |
| AAGGGCCC | -0.28 |
| CGCTGCAA | 0.0112 |
| CCACAAGC | -0.273 |
| CAAGAGGA | -0.0179 |
| GGCGGAAC | 0.199 |
| GACAAGAA | 0.151 |
| GTCCGTTA | 0.207 |
| ATAATATA | 0.323 |
| AACGGAAA | 0.408 |
| GATCGGAA | 0.279 |
| AGTTCCAG | -0.101 |
| CTAAATTA | 0.202 |
| ATCCGGAA | 0.418 |
| AAGCTCCT | -0.237 |
| AGAGAGAT | 0.0462 |
| AGATCTAA | 0.0189 |

| Sequence | PBM E-score |
| --- | --- |
| ATTTATAC | 0.28 |
| GATTGAGC | 0.109 |
| AGTATCCC | -0.0953 |
| CTCGGCTA | 0.352 |
| AGGAAAAA | 0.168 |
| GAGAGCGC | -0.218 |
| CCTTGCCA | -0.0398 |
| TGTTTCAA | 0.153 |
| CGGTAAAC | 0.216 |
| ACATCCGC | 0.252 |
| AGTATAAC | -0.0238 |
| ACCGTGAG | -0.158 |
| TTATTAAA | 0.233 |
| TATCGGAA | 0.351 |
| ACCGCTCG | -0.135 |
| ATCGGAAT | 0.379 |
| AATCCGGA | 0.401 |
| ACGAACAA | 0.275 |
| TTAGCTAA | 0.0769 |
| AGGGAAAT | -0.166 |
| AGGCTCAC | -0.273 |
| CCGAGCCG | 0.352 |
| CCGGAACG | 0.329 |
| GCCCCGGA | 0.234 |
| CCAACGTA | -0.105 |

| Sequence | PBM E-score |
| --- | --- |
| ACGGAATG | 0.167 |
| CGTAAGTC | -0.00193 |
| CACCCCGC | 0.0453 |
| CTTTAAAC | -0.052 |
| AAAGCTTT | 0.237 |
| ATTCCATA | 0.147 |
| AACGAAGT | -0.0531 |
| CGGTATTA | 0.251 |
| AATAAATA | 0.414 |
| AGCCCGGC | 0.309 |
| AACCATCA | 0.0573 |
| AATGCCGT | 0.304 |
| AGCTCCGG | 0.313 |
| CGGCGATA | 0.36 |
| GTCTCCGA | 0.243 |
| CTGGATTC | 0.00297 |
| CCTCGGCC | 0.257 |
| CAATTAAG | 0.21 |
| TCCGGCGA | 0.38 |
| CGAGCTCA | 0.144 |
| CCGAGCGC | 0.361 |
| AATCCGCT | -0.0489 |
| GCATTGCC | -0.0318 |
| CGATGCGA | -0.0338 |
| CACCAGAC | -0.00896 |

| Sequence | PBM E-score |
| --- | --- |
| GCGCCGGA | 0.355 |
| AACATCCG | 0.381 |
| ATCTCCGG | 0.435 |
| TACAGTCA | -0.0508 |
| ATTGCCGC | 0.162 |
| GCTTCCTA | 0.0691 |
| CGCGGCGC | 0.259 |
| ATGCGTGA | 0.0231 |
| ATGGAGAC | -0.176 |
| CGTTGTTC | -0.00041 |
| CACTCGGC | 0.331 |
| AACCGGAA | 0.34 |
| AAATAAAG | 0.045 |
| CGCGGAGC | 0.171 |
| ACAAGCTG | 0.0583 |
| ACCGCCGG | 0.291 |
| TGTTAACA | 0.111 |
| CAGAGGGG | -0.286 |
| ATCCTATG | -0.0991 |
| CCGTCCAG | 0.122 |
| CAATCCTC | -0.113 |
| CGGCCCCA | -0.282 |
| ATTTCCAC | 0.067 |
| ATCTCGGG | 0.219 |
| AGGAAACA | 0.165 |

| Sequence | PBM E-score |
| --- | --- |
| AGGAATCA | 0.078 |
| AATGCTCG | -0.0329 |
| CTGCCGAA | 0.297 |
| CGGCTTCC | 0.198 |
| ATTGCCCA | -0.102 |
| ATGTTCCC | -0.107 |
| GCCAACCA | -0.155 |
| GCCGAGGC | 0.386 |
| CCCCTGAC | -0.0911 |
| CAGCAAAA | -0.0176 |
| TACCCGGA | 0.354 |
| AAGCACCA | -0.224 |
| CAATCCGA | 0.184 |
| TATATCGA | 0.161 |
| ATAGAGGG | -0.135 |
| ACCCCACC | 0.0874 |
| GTCGGCTA | 0.153 |
| CACGGATG | 0.108 |
| GGACCGAA | 0.353 |
| TCCGGAGA | 0.397 |
| GCTCGGCA | 0.288 |
| CCCACGGA | 0.157 |
| TAAAGCGA | 0.0559 |
| GCTAACCA | -0.0625 |
| ATTTCCTG | 0.186 |

| Sequence | PBM E-score |
| --- | --- |
| CATAAAAA | 0.252 |
| TGCCGAAA | 0.371 |
| ATTGCCGG | 0.348 |
| AAGTCCCC | -0.18 |
| CAGCTTCG | -0.0525 |
| CTCCGTAA | 0.0982 |
| CTACGGAA | 0.205 |
| GACTTCCC | -0.0878 |
| ATCTTCGG | 0.35 |
| AATTTCCA | 0.145 |
| ATCAATGA | 0.2 |
| AACGGCCG | 0.3 |
| ACCGGGAT | 0.256 |
| CCTATCGA | -0.107 |
| CAACCGGA | 0.373 |
| GATATATC | 0.266 |
| ATACGGAA | 0.412 |
| ACTCGGCG | 0.325 |
| CTTCCGAC | 0.173 |
